Screening results from PubChem BioAssay.
This is a sample that favours compounds with a hit; in the whole collection about 11% have one here.
IMPase cell inh = qHTS Assay for Identifying the Cell-Membrane Permeable IMPase Inhibitors. CHO-M1 cells, IP1 accumulation, HTRF TR-FRET ratio. AID 901, 2007. 120,000 tested, under 10 active. inhibition (IP1 accumulation), % at 46.1 µM; active = well fitted curve in the direction sought with a large enough effect in the signal ratio, not every such curve was filed as active; inconclusive = small, poorly fitted or top-dose-only effect, or a change in a side signal; inactive = no such curve, though single readings can be large or run the other way; the % refers to the signal ratio;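 note: cells stimulated with carbachol in lithium chloride buffer; plate controls were DMSO basal wells for no effect and reference inhibitor wells for full effect; higher means more IMPase inhibition seen as more IP1 and lower FRET ratio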
Target sequence (P97697 whole entry, looked up): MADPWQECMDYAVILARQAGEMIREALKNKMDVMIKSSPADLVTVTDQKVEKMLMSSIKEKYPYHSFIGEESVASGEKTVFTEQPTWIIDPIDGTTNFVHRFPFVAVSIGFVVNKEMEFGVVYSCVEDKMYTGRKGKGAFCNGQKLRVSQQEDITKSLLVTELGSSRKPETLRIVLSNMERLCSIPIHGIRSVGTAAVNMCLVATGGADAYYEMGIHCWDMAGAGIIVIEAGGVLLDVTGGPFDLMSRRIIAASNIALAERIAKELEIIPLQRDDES
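Measured: the HTRF emission ratio (665/620 nm) plus the 620 nm donor channel, each fitted to the Hill equation to give AC50. Cells were CHO-M1 given compounds up to 46 uM and a 30 min carbachol stimulation at 37C.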
ALDH1A1 inh = qHTS Assay for Inhibitors of Aldehyde Dehydrogenase 1 (ALDH1A1) | Aldehyde dehydrogenase 1A1 (Homo sapiens), P00352 | Purified ALDH1A1, NADH fluorescence, propionaldehyde substrate | Potency, µM (titrated, usually from 75.3 µM), for the others: at the highest dose activity, negative = inhibition, actives largely listed as inhibitors | 220,000 compounds, 7.3% hits | AID 1030, 2008;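 note: potency is the fitted concentration of half-maximal effect; plate controls were no enzyme wells and a reference inhibitor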
Target sequence (P00352 whole entry, looked up): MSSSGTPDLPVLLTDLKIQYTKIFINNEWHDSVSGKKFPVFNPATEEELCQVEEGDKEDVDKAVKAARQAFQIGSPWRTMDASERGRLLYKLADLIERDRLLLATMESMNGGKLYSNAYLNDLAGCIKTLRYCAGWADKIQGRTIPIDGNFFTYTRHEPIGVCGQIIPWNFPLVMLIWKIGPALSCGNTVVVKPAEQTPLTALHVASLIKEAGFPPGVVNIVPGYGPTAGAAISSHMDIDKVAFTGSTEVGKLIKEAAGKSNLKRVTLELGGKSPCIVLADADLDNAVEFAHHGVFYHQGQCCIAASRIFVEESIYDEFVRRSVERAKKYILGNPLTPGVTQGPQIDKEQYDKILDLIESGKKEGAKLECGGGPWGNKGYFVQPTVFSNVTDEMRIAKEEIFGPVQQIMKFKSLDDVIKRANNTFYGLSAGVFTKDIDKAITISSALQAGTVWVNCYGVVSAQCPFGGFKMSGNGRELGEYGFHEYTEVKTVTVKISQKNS
12-hLO inh = qHTS Assay for Inhibitors of 12-hLO (12-human lipoxygenase); Polyunsaturated fatty acid lipoxygenase ALOX12 (Homo sapiens), P18054; 150,000 compounds, 0.12% hits; purified 12-hLO, xylenol orange hydroperoxide absorbance; Potency, µM (doses to about 57.1 µM), without a hit: at the top dose activity change, negative = inhibition, most hits filed as inhibitors; active = well fitted curve in the direction sought with a large enough effect; inconclusive = small, poorly fitted or top-dose-only effect, or another doubt; inactive = no such curve, though single readings can be large; an effect the other way counts as inactive or inconclusive; note: potency is the fitted concentration of half-maximal effect; nearly all actives have a fitted effect of over 55% in size
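Lipoxygenase turnover measured by absorbance at 573 and 405 nm after Fe-XO development. Human 12hLO 150 nM, arachidonate 40 uM, pH 7.0 Hepes buffer with detergent; 15 min compound preincubation, 30 min reaction.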
PNC inhibitor = High Content Assay for Compounds that inhibit the Assembly of the Perinucleolar Compartment; AID 2417, 2010; activity change (PNC), negative = inhibition, % at 10 µM; PC3M PTB-GFP, PNC prevalence imaging, 16 h; active compounds read low; 140,000 compounds, 3.1% hits;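 active = readout at or below -70, meaning at least 70% loss of cells showing the perinucleolar compartment, a nuclear body marking cancer cells; inconclusive = readout between -30 and a set limit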;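 note: plate controls were DMSO wells for no effect and camptothecin positive control wells for full effect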
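PC3M cells stably expressing PTB-GFP, 750–1000 cells/well, treated 16 h at 37 °C with compound (23 nl of library stock), in duplicate. After paraformaldehyde fixation and Hoechst stain, imaged at 20x; PNC prevalence scored by image analysis.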
IMPase Li inh = qHTS Assay for Identifying the Cell-Membrane Permeable IMPase Inhibitors: Potentiation with Lithium | CHO-M1 cells, IP1 TR-FRET (IP-One), carbachol + lithium | Potency, µM (doses to about 59.4 µM), for inactives: top-dose activity, negative = IMPase inhibition, most hits filed as inhibitors | 210,000 compounds, 0.35% hits | AID 1457, 2008; active = well fitted curve in the direction sought with a large enough effect; inconclusive = small, poorly fitted or top-dose-only effect, or another doubt; inactive = no such curve, though single readings can be large; an effect the other way counts as inactive or inconclusive;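 note: IP1 builds up when IMPase is blocked and the TR-FRET signal falls; potency is the fitted concentration of half-maximal effect; plate controls were basal vehicle for no effect and high inhibitor control for full effect; nearly all actives have a fitted effect of over 50% in size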
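CHO-M1, 2000 cells/well, 16–30 h culture; cpd + low Li+, 30 min 37C; lysis with d2-IP1/Eu-anti-IP1 Ab, 10 min RT; TR-FRET 665/620 ratio and 620 channel; AC50 via Hill.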
HPGD block = qHTS Assay for Inhibitors of HPGD (15-Hydroxyprostaglandin Dehydrogenase); 15-hydroxyprostaglandin dehydrogenase [NAD(+)] (Homo sapiens), P15428; purified HPGD, NADH fluorescence kinetic, PGE2 substrate; Potency, µM, without a hit: at the highest dose activity change, negative = inhibition, hits mostly inhibitors; 150,000 compounds, 4.3% hits; AID 894, 2007; note: potency is the fitted concentration of half-maximal effect
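20 nM HPGD preincubated 15 min at room temperature with compound in 50 mM Tris-HCl pH 8, 0.01% Tween 20. Started with 1 mM NAD+ and 30 uM prostaglandin E2; NADH fluorescence (360/450 nm) read 5 times over 30-s intervals, last minus first.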
* hit, by the source's call; [ ] = dose if it differs, or a comment. Unless noted, calls come from the whole dose curve; as a rule, active = well fitted inhibition curve with a large enough effect (not every such curve was filed as active); inconclusive = small, poorly fitted or top-dose-only effect, or another doubt; inactive = no such curve, though single readings can be large or run the other way. Unless noted, % is set by controls: 0 for no effect and ±100 for the full control effect.

How did CCn1ccnc1CN(C)Cc1cn[nH]c1-c1ccc(F)cc1F do in these assays?
ALDH1A1 inh: 2.1%; IMPase Li inh: 15.7%

How did O=c1oc2ccccc2c(NCc2ccccc2)c1[N+](=O)[O-] do in these assays?
ALDH1A1 inh: 11.2µM*; 12-hLO inh: -3.7%; PNC inhibitor: inconclusive; IMPase Li inh: -6.2%; HPGD block: 25.1µM*

What do the screens show for `O=C(NC(=S)Nc1ccccc1N1CCOCC1)c1sc2ccccc2c1Cl`?
ALDH1A1 inh: inconclusive; 12-hLO inh: 2.3%; PNC inhibitor: -27.4; IMPase Li inh: -3.8%; HPGD block: -14.7%

How did COc1ccccc1CNC(=O)CN1C(=O)CSc2ccc(S(=O)(=O)N3CCCC3)cc21 do in these assays?
ALDH1A1 inh: -8.0%; IMPase Li inh: -6.4%

Results for COc1ccc(CCC(=O)c2c(O)cc(O[C@@H]3O[C@H](CO)[C@@H](O)[C@H](O)[C@H]3O[C@@H]3O[C@@H](C)[C@H](O)[C@@H](O)[C@H]3O)cc2O)cc1O ?
ALDH1A1 inh: inconclusive; 12-hLO inh: -5.4%; IMPase Li inh: -13.8%; HPGD block: -3.1%

How did CCCCc1nc2c(c3c1CC(C)OC3)CN(CCOc1ccccc1)CC2 (stereo not drawn) do in these assays?
ALDH1A1 inh: -2.1%[13.5 µM]

What do the screens show for `C=C(C)C(=O)/C=C/c1ccc(C(F)(F)F)cc1`?
ALDH1A1 inh: 10.1%; 12-hLO inh: 2.1%; IMPase Li inh: 11.5%; HPGD block: -4.5%

How did O=C(Nc1ccccc1F)NC1CCN(Cc2nnnn2Cc2ccc(F)cc2)CC1 do in these assays?
IMPase cell inh: 4.7; ALDH1A1 inh: -4.2%; 12-hLO inh: -4.9%; PNC inhibitor: 29.5; IMPase Li inh: 2.1%[38.3 µM]; HPGD block: -9.4%

Results for O=C(Nc1ccc(N2CCCC2)cc1)c1cccc(-c2cc3ccccc3oc2=O)c1 ?
IMPase cell inh: 6.9; ALDH1A1 inh: 2.24µM*; 12-hLO inh: 0.3%; PNC inhibitor: 7.0; IMPase Li inh: 6.8%; HPGD block: 8.91µM*

How did Cc1ccccc1-n1nnnc1SCc1csc(-c2ccccc2)n1 do in these assays?
IMPase cell inh: 17.0; ALDH1A1 inh: 7.94µM*; 12-hLO inh: -0.9%; PNC inhibitor: -19.5; IMPase Li inh: 13.1%[38.3 µM]; HPGD block: -14.6%

How did COc1ccc(/C=C/C2=CC(C)(C)NC(=S)N2)cc1 do in these assays?
ALDH1A1 inh: 5.62µM*; IMPase Li inh: -9.3%

How did Cc1cc(-c2ccccc2)nc2cc(C(=O)Nc3cc(C(F)(F)F)ccc3Cl)nn12 do in these assays?
IMPase cell inh: -5.3

What do the screens show for `CCN(CC)C(=O)C1CCC(CNS(=O)(=O)c2cccc3cccnc23)CC1` (stereo not drawn)?
IMPase cell inh: -2.9; ALDH1A1 inh: inconclusive; 12-hLO inh: 3.0%; PNC inhibitor: 74.9; IMPase Li inh: 1.0%; HPGD block: 7.94µM*

Results for CC(C1CC1)N(C(=O)NC1CCS(=O)(=O)C1)c1ccccc1 (stereo not drawn) ?
IMPase cell inh: -8.3; ALDH1A1 inh: 12.6%; 12-hLO inh: 3.2%; PNC inhibitor: 18.8; IMPase Li inh: 0.9%[38.3 µM]; HPGD block: -7.1%

How did CCc1ccccc1NC(=O)c1cnn2c(C(F)(F)F)cc(-c3ccc(OC)c(OC)c3)nc12 do in these assays?
IMPase cell inh: 4.5

How did O=C(Nc1ccc(F)cc1)NC1CCN(Cc2nnnn2Cc2ccco2)CC1 do in these assays?
IMPase cell inh: 6.3; ALDH1A1 inh: 17.8µM*; 12-hLO inh: -3.4%; PNC inhibitor: 33.1; IMPase Li inh: -3.5%; HPGD block: 1.6%

What do the screens show for `CCC(=NCCc1c(C)[nH]c2ccc(C)cc12)C1=C(O)CC(c2ccccc2)CC1=O` (stereo not drawn)?
ALDH1A1 inh: -9.9%; 12-hLO inh: -7.0%; PNC inhibitor: -116.4*; IMPase Li inh: 19.3%; HPGD block: -22.4%

How did COc1ccc(NC(=O)C(=O)N2N=C3CCCCC3C2(O)C(F)(F)F)cc1 (stereo not drawn) do in these assays?
ALDH1A1 inh: 2.82µM*; IMPase Li inh: 12.1%

How did C=CCn1c(=S)[nH]c2nc3c(cc2c1=O)CCCC3 do in these assays?
IMPase cell inh: -1.5; ALDH1A1 inh: inconclusive; 12-hLO inh: 0.2%; PNC inhibitor: 13.4; IMPase Li inh: 17.4%[38.3 µM]; HPGD block: -15.2%

What do the screens show for `O=C(/C=C/c1ccc([N+](=O)[O-])cc1)N(c1ccccn1)C1CCCCC1`?
ALDH1A1 inh: 12.6µM*; IMPase Li inh: 18.3%

How did COC(=O)c1c(NC(=O)CSc2nnnn2-c2ccccc2)sc2c1CCC(C(C)(C)C)C2 (stereo not drawn) do in these assays?
IMPase cell inh: 2.8; ALDH1A1 inh: 12.6µM*; 12-hLO inh: -3.0%; PNC inhibitor: 37.6; IMPase Li inh: 0.9%[38.3 µM]; HPGD block: -16.6%

What do the screens show for `CC1(C)CCC(NC(=O)[C@@H](N)CCC(=O)O)CC1`?
ALDH1A1 inh: 4.9%; IMPase Li inh: 12.1%; HPGD block: -3.6%

How did Cc1ccccc1OCCNC(=O)c1ccc2ccccc2n1 do in these assays?
ALDH1A1 inh: 5.3%; 12-hLO inh: -3.5%; PNC inhibitor: -23.6; IMPase Li inh: -3.9%; HPGD block: -22.6%

How did O=C(CC1(O)C(=O)N(Cc2ccccc2Cl)c2ccccc21)c1ccco1 (stereo not drawn) do in these assays?
IMPase cell inh: 3.5; ALDH1A1 inh: 1.26µM*; 12-hLO inh: -4.1%; PNC inhibitor: inconclusive; IMPase Li inh: 17.0%[38.3 µM]; HPGD block: -1.3%

Results for CCC(Sc1nc(C)cc(=O)[nH]1)C(=O)Nc1sc2c(c1C#N)CCCC2 (stereo not drawn) ?
IMPase cell inh: 3.0; ALDH1A1 inh: inconclusive; 12-hLO inh: -10.5%; PNC inhibitor: 24.4; IMPase Li inh: 4.9%[38.3 µM]; HPGD block: -11.4%

How did Cc1ccc(-n2nnnc2SCC(=O)N2CCc3ccccc3C2)cc1 do in these assays?
IMPase cell inh: -10.5; ALDH1A1 inh: inconclusive; 12-hLO inh: -4.5%; PNC inhibitor: -100.0*; IMPase Li inh: 2.4%; HPGD block: -16.2%

How did O=C(NCC1CCCO1)C1CCC(=O)N1CCc1ccccc1 (stereo not drawn) do in these assays?
IMPase cell inh: -6.8; ALDH1A1 inh: -5.7%; 12-hLO inh: -0.1%; PNC inhibitor: -102.1*; IMPase Li inh: -10.6%[38.3 µM]; HPGD block: -11.2%

Results for O=C(Nc1cccc(F)c1)N1CCC2(CC1)CCN(C(=O)c1csnn1)CC2 ?
ALDH1A1 inh: 5.0%; 12-hLO inh: 3.8%; IMPase Li inh: 0.1%; HPGD block: -1.4%

How did CC(C)c1ccc(C(=O)Nc2ccc(-c3nc4ccccc4s3)c(Cl)c2)cc1 do in these assays?
IMPase cell inh: 2.5

Results for CC(C)n1c(O)c(N=NC(=O)c2ccccc2NS(=O)(=O)c2cccs2)c2ccccc21 ?
IMPase cell inh: -3.7; ALDH1A1 inh: -11.1%; 12-hLO inh: -2.2%; PNC inhibitor: -15.8; IMPase Li inh: -2.0%; HPGD block: -8.9%
